Sampled rows, rich in hits. Any-hit rate of the full collection: about 17%.
ATXN viability – reduces viability in counter-screen for ATXN expression inhibitors | S2 cells (HEK-293 line with an ATXN2-luciferase reporter) viability, CellTiter-Fluor protease fluorescence, 24 h | Potency, µM (highest dose often 56.7 µM), actives largely listed as cytotoxic | hit rate 0.49% among 400,000 | AID 651635; further: nearly all actives have a fitted effect of over 40% in size
HepG2 tox – kills HepG2 cells in TGF-b inhibitor counter-screen | HepG2 CAGA-GFP viability, ATP luminescence, 18 h | Potency, µM (highest dose often 46.1 µM), for the others: at the top dose activity change, negative = cytotoxicity, actives largely listed as cytotoxic | hit rate 0.76% among 410,000 | AID 588856
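CellTiter-Glo luminescence gave cytotoxicity after 18 hours at 37 degrees C. The cells were HepG2 CAGA-GFP in 1% FBS DMEM, stimulated with 500 pg/mL TGF-beta after compound addition. %Activity was normalised to no-cell wells (complete cell-killing) and DMSO (no toxicity), and curves were fitted and classified.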
TGFb inhibitor – TGF-b pathway inhibition; HepG2 CAGA-GFP TGF-b/SMAD3 reporter, GFP fluorescence, 18 h; TGF-beta stimulated, 500 pg/mL final; Potency, µM (highest dose often 46.1 µM), for inactives: at the highest dose activity, negative = inhibition, usual class: inhibitors; hit rate 1.2% among 410,000; AID 588855; further: on the % scale 0 is the no-effect control and ±100 the full control effect; nearly all actives have a fitted effect of over 65% in size
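Cell-based qHTS in HEPG2 carrying a CAGA-GFP Smad reporter; compounds added before 500 pg/mL final TGF-beta, 18 h incubation at 37 degrees C, GFP fluorescence quantified per cell by imaging cytometry.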
DT40 TDP1 CPT – growth inhibition of DT40 Tdp1-/-;hTDP1 cells with camptothecin (screen for TDP1 inhibitors) | chicken DT40 Tdp1-/-;hTDP1 cells + 20 nM CPT, ATP luminescence, 48 h | Potency, µM (top dose mostly 46.2 µM), without a hit: at the highest dose activity change, negative = growth inhibition, usual class: inhibitors | hit rate 12% among 420,000; further: on the % scale 0 is the no-effect control and ±100 the full control effect; nearly all actives have a fitted effect of over 55% in size
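Chicken DT40 Tdp1-/- cells stably complemented with human TDP1 were seeded at 400 cells/well in medium containing 20 nM camptothecin, exposed to pin-transferred compounds, and grown at 37 °C for at least 48 hr. Viability was read as ATP luminescence.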
DT40 TDP1 no CPT – qHTS for Inhibitors of human tyrosyl-DNA phosphodiesterase 1 (TDP1): qHTS in cells in absence of CPT | DT40 Tdp1-/- hTDP1 cells, no CPT, ATP luminescence, 48 h | Potency, µM (doses to about 46.2 µM), for the others: at the highest dose activity change, negative = growth inhibition, actives largely listed as inhibitors | hit rate 15% among 420,000 | AID 686978, 2013; further: on the % scale 0 is the no-effect control and ±100 the full control effect; nearly all actives have a fitted effect of over 55% in size
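DT40 Tdp1-/-;hTDP1 cells, no CPT (DMSO vehicle only), 400 cells/well; compounds pin-transferred; ≥48 hr, 37 °C; CellTiter-Glo 30 min RT dark, luminescence read.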
ATXN2 expr inh – reduces ATXN2 reporter expression in HEK-293 cells; HEK-293 ATXN2-luciferase reporter, luminescence, 24 h; Potency, µM (doses to about 57 µM), for inactives: top-dose activity change, negative = inhibition, hits mostly inhibitors; hit rate 0.72% among 360,000; AID 1745845; further: on the % scale 0 is the no-effect control and ±100 the full control effect; nearly all actives have a fitted effect of over 55% in size
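qHTS (up to 57 uM final) was run with 24 h compound exposure of reporter cells at 37 °C. Each well was multiplexed: SteadyGlo luminescence measured ATXN2-luciferase expression after a fluorogenic Gly-Phe-AFC viability readout (25 uM final).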
Starred values were filed as active, the others as inactive; i = inactive; ? = inconclusive; · = not tested or not shown. The call rests on the fitted dose curve; in most records, active means well fitted curve in the direction sought with a large enough effect; inconclusive means small, poorly fitted or top-dose-only effect, or another doubt; inactive means no such curve, though single readings can be large; an effect the other way counts as inactive or inconclusive. Potency means the concentration at half of the fitted maximal effect.

SMILES	ATXN viability	HepG2 tox	TGFb inhibitor	DT40 TDP1 CPT	DT40 TDP1 no CPT	ATXN2 expr inh
COc1ccccc1N1CCN(S(=O)(=O)c2c(C)sc3ncn(CC(=O)NCCN(C)C)c(=O)c23)CC1	i	7.8%	29.7%	14.6%	-12.2%	10.3%
COc1cccc(CNC(=O)c2cc(COc3c(F)cccc3F)on2)c1	i	-10.8%	-7.2%	-9.2%	-21.7%	9.2%
C[C@H](NC(=O)c1nc[nH]c1C(=O)NCc1ccc(CNC(=O)OC(C)(C)C)cc1)C(=O)OCc1ccccc1	·	-41.0%	?	20.6µM*	16.4µM*	?
COc1ccc(-c2cn(Cc3ccc(C)cc3)nn2)cc1	i	-0.1%	-1.6%	-30.1%	-13.3%	24.1%
CN(C)S(=O)(=O)c1cccc(CSCc2cccc(S(=O)(=O)N(C)C)c2)c1	i	-27.1%	-12.8%	5.8µM*	2.59µM*	?
COc1cccc(NC(=O)CN2C(=O)c3cccnc3Oc3ccc(Cl)cc32)c1	i	-22.0%	2.9%	?	?	1.8%
CC1(C)C=Cc2c(cc3occ(-c4ccc5c(c4)OCO5)c(=O)c3c2O)O1	·	·	·	-0.4%	-0.7%	·
CN1CCC(=C2c3ccccc3CCc3cccnc32)CC1	i	·	·	14.8%	8.5%	-8.1%
COc1ccc([C@@H]2C[C@H]3CN(Cc4ccccc4OC)C(=O)[C@]34CCCN24)cc1C	?	-39.8%	-26.8%	?	18.4µM*	·
C/C(Cn1nnc2ccccc21)=N\NC(=O)c1cccc(Br)c1	i	-2.9%	-2.4%	-1.9%	-0.8%	-16.1%
CC(C)CCNC(=O)C(c1ccncc1)N(Cc1cccs1)C(=O)Cn1nnc(-c2ccc(F)cc2)n1 (stereo not given)	i	-8.2%	-21.0%	9.2µM*	?	?
COC1=CC(=O)C(OC)=C(OC)C1=O	25.1µM*	-111.9%	?	0.731µM*	1.16µM*	?
O=C(NCc1cccc(Cl)c1)c1ccc(-n2cncn2)c2ccoc12	i	-10.7%	20.8%	16.4µM*	?	-9.3%
NC(=O)[C@H]1CC2(CC(c3cccc(NC(=O)CC(c4ccccc4)c4ccccc4)c3)=NO2)CN1C(=O)C(c1ccccc1)c1ccccc1 (stereo not given in full)	?	-8.7%	?	18.4µM*	?	-11.5%
CN(Cc1cccc(F)c1)C(=O)c1ccc(NS(=O)(=O)c2ccc3[nH]c(=O)[nH]c3c2)cc1	i	0.282µM*	-15.9%	-1.7%	-1.1%	-15.1%
CCS(=O)(=O)N1CCCC(C(=O)NCCc2ccccc2)C1 (stereo not given)	i	-1.1%	24.3%	-5.6%	-0.2%	12.0%
O=C(Nc1ccccc1)C1=C[C@@H](c2ccc(C(F)(F)F)cc2)C[C@@H](OCc2ccc(CO)cc2)O1	i	-11.5%	?	23.1µM*	18.4µM*	?
COc1ccc(C(=O)NC(=S)Nc2ccccc2N2CCOCC2)cc1[N+](=O)[O-]	i	8.4%	0.0%	16.4µM*	16.4µM*	4.0%
COc1cc(OC)cc(C(=O)NCCOc2ccccc2)c1	i	-5.0%	14.0%	-18.3%	-5.4%	74.5%
Oc1ccccc1C=NN=Cc1c(O)ccc2ccccc12	·	-10.7%	-7.0%	?	?	9.1%
O=C(CC1CCCCC1)N=C1SC2CS(=O)(=O)CC2N1c1ccccc1 (stereo not given)	i	1.5%	1.8%	-21.4%	-19.5%	3.1%
COc1ccc(CCNC(=O)c2cc(-c3ccc(C)c(C)c3)nc3ccccc23)cc1OC	?	-35.8%	-22.9%	10.3µM*	-81.2%	-5.1%
O=C(OCCN1C(=O)c2cccc3c(N4CCOCC4)ccc(c23)C1=O)c1cccc(Cl)c1	·	8.0%	24.8%	18.4µM*	8.2µM*	-37.3%
OCc1ccccc1CNCc1ccccc1	i	-11.8%	7.0%	-24.5%	-23.2%	-6.3%
COC(=O)c1[nH]c2c(c1C(=O)OC)CCc1ccccc1-2	i	-29.3%	0.6%	3.9%	-1.3%	3.1%
SMILES	ATXN viability	HepG2 tox	TGFb inhibitor	DT40 TDP1 CPT	DT40 TDP1 no CPT	ATXN2 expr inh
COc1ccccc1C(C)NC(=O)CCNC(=O)c1ccc(Cl)cc1 (stereo not given)	i	-0.3%	-0.3%	-25.3%	-20.3%	-14.1%
COc1ccc(C)cc1S(=O)(=O)N1CCCC(C(=O)N2CCN(c3ccccc3F)CC2)C1 (stereo not given)	i	11.7%	-10.7%	?	23.1µM*	?
COc1ccc(CCNC(=O)c2ccc(COc3ccccc3OC)o2)cc1	i	-9.8%	-13.6%	-19.1%	11.6µM*	·
COc1ccc(-c2csc(C(C)(O)c3cccc(F)c3)n2)cc1 (stereo not given)	?	-22.0%	-21.7%	18.4µM*	13µM*	0.2%
Oc1ccc2ccccc2c1/C=N/Nc1ccccc1	i	-2.1%	-1.8%	5.5%	1.8%	27.6%
Cc1cccc(NS(=O)(=O)c2ccc3oc(=O)ccc3c2)c1C	i	-3.4%	2.2%	?	-28.6%	·
COc1ccccc1NC(=O)CN1CCN(C2c3ccccc3-c3ccccc32)CC1	i	-34.1%	-5.2%	18.4µM*	20.6µM*	7.2%
Clc1ccc2c(NCc3ccccn3)ncnc2c1	?	-1.6%	?	?	?	-11.4%
CN(CCc1ccccc1)C(=O)c1ccc(NC(=O)Cc2ccc(NC(=O)C3CCN(C(=O)C4CC4)CC3)cc2)cc1	i	-20.6%	-8.4%	23.1µM*	?	3.9%
CC(C)C1Oc2cc3oc(=O)ccc3cc2C1=O (stereo not given)	i	-15.5%	1.6%	-21.3%	-12.6%	-1.1%
Cc1ccccc1Nc1nc(Nc2ccccc2C)nc(SC2=NCCS2)n1	?	-22.0%	?	23.1µM*	20.6µM*	?
O=C(Cc1ccc(-n2cccc2)cc1)NCc1ccccc1Cl	i	-8.9%	-31.6%	5.8µM*	5.8µM*	-16.3%
Cc1ccccc1-c1cccc([C@@H]2C[C@H]3C(CN2)CON3C)c1 (stereo not given in full)	i	-8.2%	-1.9%	?	-29.6%	1.4%
O=C(Nc1ccccc1)C1=C[C@@H](c2ccccc2)C[C@@H](OCc2ccc(CO)cc2)O1	i	3.0%	-16.3%	?	-19.8%	19.5%
Cc1ccc(NC(=O)CSc2nnc(NC3CC3)s2)cc1S(=O)(=O)N1CCOCC1	i	-19.4%	-0.5%	-4.1%	-25.6%	·
CCc1nc(NCCCn2ccnc2)c2oc3ccccc3c2n1	i	-10.3%	-3.1%	?	?	-4.0%
